Results on seven molecules are retold here after PubChem BioAssay (Tox21).

Structures are written as SMILES. Inconclusive results are not listed. A number with no mark means an inactive call. Active and inactive are the calls of the source. Unless noted, calls follow the shape of the dose curve; as a rule, active = well fitted curve in the direction sought with a large enough effect in the repeat runs; inconclusive = weak or mixed curves; inactive = no such curve, though single readings can be large; an effect the other way counts as inactive or inconclusive.

Test [1] in a line: qHTS assay to identify small molecule antagonists of the vitamin D receptor (VDR) signaling pathway - cell viability counter screen (AID 743225). Also: nearly all actives have a fitted effect of over 50% in size. The essentials:
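Compounds were pinned onto VDR-bla HEK 293T cells together with 1-alpha,25-dihydroxyvitamin D3 at 3 nM final. After 16 h at 37C and 5% CO2 plus the reporter readout, cell viability was measured by CellTiter-Glo luminescence (30 min, room temperature).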
(In qHTS, concentration-response curves come from the screen itself.)

Test [2] is described as follows: qHTS assay to identify small molecule agonists of the NFkB signaling pathway (AID 1159509; active = well fitted curve in the direction sought with a large enough effect in the signal ratio in the repeat runs, not every such curve was filed as active; the % refers to the signal ratio; also: series mostly up to about 61 µM). An outline of the steps:
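NFkB-bla ME-180 cells with a beta-lactamase reporter under an NF-kB response element were plated overnight, treated with compounds in DMSO for 5 hr at 37 C, then loaded with FRET substrate for 1.5 hr at room temperature.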

Test [3] in a line: qHTS assay to identify small molecule agonists of the NFkB signaling pathway - cell viability counter screen (AID 1159515; calls by dose curve; also: series mostly up to about 61 µM; nearly all actives have a fitted effect of over 55% in size). The essentials: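 5 hr compound treatment of NFkB-bla ME-180 cells (2,000/well, seeded overnight beforehand), followed by reporter substrate for 1.5 hr. CellTiter-Glo added afterward; luminescence after 30 min RT.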
Test [4] in a line: qHTS assay to identify small molecule agonists of the endoplasmic reticulum stress response signaling pathway (AID 1159516; active = well fitted activation curve with a large enough effect in the signal ratio in the repeat runs, not every such curve was filed as active; the % refers to the signal ratio). An outline of the steps:
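Reporter HeLa cells (ESRE-beta-lactamase) underwent 5 hr compound incubation at 37 C and 5% CO2 in quantitative HTS format. Detection followed 2 hr of FRET substrate loading at room temperature.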

Test [5] can be described thus: qHTS assay to identify small molecule agonists of the endoplasmic reticulum stress response signaling pathway - cell viability counter screen (AID 1159517; calls by dose curve;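 also: HeLa cells carrying an ER stress response element beta-lactamase reporter; series mostly up to about 61 µM; nearly all actives have a fitted effect of over 50% in size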). An outline of the steps: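 Luminescence readout: CellTiter-Glo, 30 min RT, same wells as the ESRE-bla reporter read. HeLa ESRE-bla, 1,500 cells/well, o/n 37 C; cpd 5 hr 37 C/5% CO2.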
Test [6] is described as follows: qHTS assay to identify small molecule antagonists of the retinoid-related orphan receptor gamma (ROR-gamma) signaling pathway - cell viability counter screen (AID 1159520). Also: nearly all actives have a fitted effect of over 50% in size. The essentials: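 Tet-on ROR gamma CHO cells (1,000/well) were plated 4 hr, given compounds in DMSO for 2 hr at 37 C, then induced with 1 uM final doxycycline for 16 hr. Viability was read as ATP by CellTiter-Glo luminescence after 30 min.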

For test [7], the target named is Nuclear receptor ROR-gamma (Homo sapiens) (UniProt P51449). The test can be described thus: qHTS assay to identify small molecule antagonists of the retinoid-related orphan receptor gamma (ROR-gamma) signaling pathway (AID 1159521;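 also: CHO cells with doxycycline inducible ROR-gamma driving an RORE luciferase reporter; top concentration of the series differs between compounds; nearly all actives have a fitted effect of over 50% in size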). An outline of the steps:
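Test compounds were applied to Tet-on RORγ CHO cells 2 h ahead of doxycycline hyclate (1 uM final). Luciferase reporter activity was quantified by luminescence after 16 h at 37 C and 5% CO2.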

Test [8] in a line: qHTS assay to identify small molecule agonists of the AP-1 signaling pathway (AID 1159526; calls by dose curve).
For test [9], the target named is Retinoic acid receptor RXR-alpha (Homo sapiens) (UniProt P19793). The experiment in a line: qHTS assay to identify small molecule agonists of the RXR signaling pathway (AID 1159527; calls by dose curve; also: nearly all actives have a fitted effect of over 35% in size). An outline of the steps:
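Using 9-cis retinoic acid as the reference agonist, chemicals were tested in HEK 293T cells […] for 16 hr; substrate loading lasted 2 hr at room temperature.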

A short description of test [10]: qHTS assay to identify small molecule agonists of the RXR signaling pathway - cell viability counter screen (AID 1159529). The essentials:
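Compounds dissolved in DMSO were pinned onto HEK 293T cells carrying a beta-lactamase reporter under RXR-alpha control and incubated 16 hr. Cytotoxicity was then quantified by CellTiter-Glo luminescence.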

Test [11] in a line: qHTS assay to identify small molecule antagonists of the retinoid acid receptor (RAR) signaling pathway - cell viability counter screen (AID 1159551). Also: nearly all actives have a fitted effect of over 35% in size. The essentials:
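Seed C3RL4 cells; next day add compound, then retinol to 1 uM final; incubate 6 h at 37 C; add CellTiter-Glo; read luminescence after 30 min at RT.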

Test [12] in a line: qHTS assay to identify small molecule antagonists of the retinoic acid receptor (RAR) signaling pathway (AID 1159552; also: nearly all actives have a fitted effect of over 50% in size). An outline of the steps: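 Test chemicals and DMSO controls were pin-transferred onto C3RL4 cells a day after seeding; retinol (1 uM final) followed at once. Luminescent reporter output was quantified after 6 hr of co-incubation and 30 min with detection reagent.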

A short description of test [13]: qHTS assay to identify small molecule agonists of the retinoic acid receptor (RAR) signaling pathway (AID 1159553). Also: potency is read from the fitted curve at half-maximal effect. An outline of the steps:
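Activation of retinol signaling was monitored via a RARE luciferase reporter in C3RL4 cells. After 6 hr compound treatment at 37 C, detection reagent was added for 30 min at room temperature before luminescence reading.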

Test [14] is described as follows: qHTS assay to identify small molecule antagonists of the estrogen related receptor (ERR) signaling pathway from Tox21 library - cell viability counter screen (AID 1224834). Also: nearly all actives have a fitted effect of over 30% in size. The essentials:
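CellTiter-Fluor fluorescence measured; ERR cells; 17.5 h compound incubation at 37 C; 30 min reagent step.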

Test [15] concerns the target Luciferin 4-monooxygenase (Photinus pyralis) (UniProt P08659). The experiment in a line: qHTS assay to identify small molecule inhibitors of firefly luciferase (AID 1224835). Also: nearly all actives have a fitted effect of over 25% in size. Also: potency is read from the fitted curve at half-maximal effect. The essentials: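 Quantitative HTS format; KM concentrations of both substrates. Purified P. pyralis FLuc activity quantified from luminescence images.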
Test [16] in a line: qHTS assay to identify small molecule agonists of the constitutive androstane receptor (CAR) signaling pathway - cell viability counter screen (AID 1224836). Also: series mostly up to about 92 µM; nearly all actives have a fitted effect of over 45% in size. An outline of the steps: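 23 h treatment, 37 C, 5% CO2. Cell line: HepG2 stably expressing hCAR with a CYP2B6-2.2kb construct. Co-treatment: PK11195, 0.75 uM final. Read-out: CellTiter-Fluor fluorescence intensity.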
The nature of test [17]: qHTS assay to identify small molecule antagonists of the constitutive androstane receptor (CAR) signaling pathway - cell viability counter screen (AID 1224837). Also: series mostly up to about 92 µM; nearly all actives have a fitted effect of over 45% in size. The essentials: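 Using CellTiter-Fluor, viability is scored in HepG2 cells stably carrying hCAR and a 2.2kb CYP2B6 reporter after 23 hr compound exposure across 15 concentrations, with CITCO present at 50 nM.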

The target in test [18] is Nuclear receptor subfamily 1 group I member 3 (Homo sapiens) (UniProt Q14994). The experiment in a line: qHTS assay to identify small molecule antagonists of the constitutive androstane receptor (CAR) signaling pathway (AID 1224838).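 Also: HepG2 cells stably expressing hCAR with CYP2B6 luciferase reporter stimulated by CITCO; nearly all actives have a fitted effect of over 40% in size.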 The essentials:
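Reporter luminescence was quantified after 24 h exposure of hCAR/CYP2B6-2.2kb double-stable HepG2 cells to compounds at 15 concentrations in the presence of 50 nM CITCO final.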

Test [19] shares this target. The experiment in a line: qHTS assay to identify small molecule agonists of the constitutive androstane receptor (CAR) signaling pathway (AID 1224839). Also: series mostly up to about 92 µM; nearly all actives have a fitted effect of over 15% in size. An outline of the steps: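 Compounds tested at 15 concentrations on HepG2 cells stably harbouring hCAR and CYP2B6-2.2kb reporter constructs, co-treated with PK11195 (0.75 uM final), 24 h at 37 C; luminescent reporter signal quantified.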

Test [20] can be described thus: qHTS assay to identify small molecule agonists of the AP-1 signaling pathway - cell viability counter screen (AID 1159525; calls by dose curve; also: nearly all actives have a fitted effect of over 55% in size). An outline of the steps: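 ME-180 AP-1-bla, 2500 cells/well, Opti-MEM + 0.5% dialyzed FBS; overnight 37 °C; cpd 15-pt titration, 5 h 37 °C; CellTiter-Glo 30 min RT; luminescence read; normalised to TOAB and DMSO controls.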

Luciferin 4-monooxygenase (Photinus pyralis), sequence (P08659 whole entry, looked up): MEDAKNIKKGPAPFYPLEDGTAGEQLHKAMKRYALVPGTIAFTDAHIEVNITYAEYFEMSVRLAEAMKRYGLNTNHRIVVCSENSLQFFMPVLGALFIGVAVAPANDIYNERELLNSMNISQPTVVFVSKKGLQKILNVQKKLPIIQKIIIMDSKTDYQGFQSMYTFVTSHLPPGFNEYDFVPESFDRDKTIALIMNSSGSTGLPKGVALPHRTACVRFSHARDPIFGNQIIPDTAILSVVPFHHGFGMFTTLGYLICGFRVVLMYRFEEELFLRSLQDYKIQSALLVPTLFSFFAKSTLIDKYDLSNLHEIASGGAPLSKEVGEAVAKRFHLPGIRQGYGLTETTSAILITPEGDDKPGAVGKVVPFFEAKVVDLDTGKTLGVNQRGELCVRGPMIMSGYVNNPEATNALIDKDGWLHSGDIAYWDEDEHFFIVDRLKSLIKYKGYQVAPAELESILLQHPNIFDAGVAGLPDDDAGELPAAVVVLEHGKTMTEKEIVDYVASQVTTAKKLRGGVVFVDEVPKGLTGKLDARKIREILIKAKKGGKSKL
Nuclear receptor subfamily 1 group I member 3 (Homo sapiens), sequence (Q14994 whole entry, looked up): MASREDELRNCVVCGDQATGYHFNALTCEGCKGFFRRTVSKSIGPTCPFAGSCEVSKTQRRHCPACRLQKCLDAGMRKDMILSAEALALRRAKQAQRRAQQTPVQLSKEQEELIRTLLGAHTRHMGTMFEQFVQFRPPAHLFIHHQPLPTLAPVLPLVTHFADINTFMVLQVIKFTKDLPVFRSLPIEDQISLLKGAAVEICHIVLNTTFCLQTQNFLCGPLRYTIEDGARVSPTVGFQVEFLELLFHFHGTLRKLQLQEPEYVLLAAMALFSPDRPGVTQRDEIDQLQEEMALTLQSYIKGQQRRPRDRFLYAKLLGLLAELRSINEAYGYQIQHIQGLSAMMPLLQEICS
Retinoic acid receptor RXR-alpha (Homo sapiens), sequence (P19793 whole entry, looked up): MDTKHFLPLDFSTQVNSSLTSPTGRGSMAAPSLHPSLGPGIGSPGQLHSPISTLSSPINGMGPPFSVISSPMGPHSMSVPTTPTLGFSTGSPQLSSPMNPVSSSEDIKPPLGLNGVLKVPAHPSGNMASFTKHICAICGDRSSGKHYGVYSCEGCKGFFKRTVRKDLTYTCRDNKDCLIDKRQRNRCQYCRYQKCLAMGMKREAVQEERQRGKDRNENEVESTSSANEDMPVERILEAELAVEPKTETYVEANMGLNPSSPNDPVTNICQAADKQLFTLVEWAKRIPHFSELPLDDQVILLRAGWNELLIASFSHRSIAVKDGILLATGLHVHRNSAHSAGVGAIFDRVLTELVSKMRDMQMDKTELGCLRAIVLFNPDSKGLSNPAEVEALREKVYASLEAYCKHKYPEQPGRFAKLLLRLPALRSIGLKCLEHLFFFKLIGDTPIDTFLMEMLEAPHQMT

For the molecule `CC(C)NC(=O)c1ccc(C=O)cc1`, the result in test [1], in [2], in [3], in test [4], in test [5] and in test [6] was inactive. Further, the result in [7], in [8], in [10], in test [11], in [12] and in test [14] was inactive. In addition, the molecule was called inactive in [16] and in test [17]. Further, the Potency result in test [9] and in test [18] was “inactive” each time. For the same molecule, the Potency in [13] was 26.6 µM (active); in test [15], 17.4 µM (active).

Take `CCC[C@@H]1C[C@@H](C(=O)N[C@@H]([C@H]2O[C@H](SC)[C@H](O)[C@@H](O)[C@H]2O)[C@@H](C)O)N(C)C1`: the call in test [1], in test [2], in [3], in test [4], in test [5] and in [6] was inactive. Further, the result in test [7], in [8], in [10], in [11], in [12] and in test [14] was inactive. In addition, the outcome in test [16] and in test [17] was inactive. In addition, the Potency result in [9], in [13], in test [15], in test [18] and in test [19] was “inactive” each time.

Turning to `CCCCCc1cccc(=O)o1`, the outcome in [2], in [3], in test [4], in [6], in test [7] and in [20] was inactive. The call in [8], in [10], in test [11], in [12], in [14] and in [16] was inactive. Further, in test [17], the call was inactive. Besides, the Potency result in test [9], in test [13], in [15], in test [18] and in test [19] was “inactive” throughout.

As for `CC(=O)Nc1ccc(OC(=O)c2ccccc2OC(C)=O)cc1`, the call in [1], in test [2], in test [3], in test [4], in test [5] and in test [6] was inactive. Also, the result in test [7], in [8], in test [10], in [11], in test [12] and in test [14] was inactive. The call in test [16] and in test [17] was inactive. Moreover, the Potency result in test [9], in test [15], in [18] and in test [19] was “inactive” each time. Besides, in [13], the Potency was 23.7 µM (active).

As for `COC(=O)CCCCC(CCSS/C(CCO)=C(\C)N(C=O)Cc1cnc(C)nc1N)SC(C)=O` (stereo not drawn), the outcome in [1], in test [2], in test [3], in [4], in test [5] and in test [6] was inactive. Moreover, the result in test [7], in test [8], in test [10], in test [11], in test [12] and in test [14] was inactive. The outcome in test [17] was inactive. In addition, the Potency result in [9], in test [13], in test [15], in [18] and in test [19] was “inactive” throughout.

Turning to `CN1CCOC(c2ccccc2)c2ccccc2C1` (stereo not drawn), the call in [1], in test [2], in test [3], in [4], in test [5] and in test [6] was inactive. For the same molecule, the molecule was called inactive in test [7], in test [8], in test [10], in test [11], in test [12] and in test [14]. Also, the result in test [16] and in [17] was inactive. For the same molecule, the Potency entry in test [9], in [13], in [15] and in [18] was “inactive” in each case.

`CC(C)=CCC[C@@](C)(O)[C@H]1CC=C(C)CC1`: the call in test [2], in test [3], in [4], in test [5], in test [6] and in test [7] was inactive. In addition, the molecule was classed as inactive in test [8], in test [10], in [11], in test [12], in test [14] and in test [16]. The result in [17] was inactive. Besides, the Potency result in [9], in test [13], in test [15], in [18] and in [19] was “inactive” each time.
